The results in this text go back to PubChem BioAssay (NCATS).

Results filed as inconclusive are left out. Unmarked numbers belong to inactive results. Activity calls are given as the source filed them. The call rests on the fitted dose curve; in most records, active means well fitted cell-killing curve with a large enough effect; inconclusive means small, poorly fitted or top-dose-only effect, or effect the other way; inactive means no such curve, though single readings can be large or run the other way. Starred links: 1 amine or outer side, 2 acyl side, 3 side chain; linkers in the order of their positions; H or OH if unused. Positions of bridges follow the written chain, without caps; N, C: chain ends. Non-standard residues stand in square brackets, D forms with d. Residues, ends and D or L forms follow the SMILES beside them. Chains are numbered I, II in the order given. Actinocin(9to1) = Cc1c2oc3c(C)ccc(C(=O)[*:1])c3nc-2c(C(=O)[*:2])c(N)c1=O; NMeV = CN[CH](C(=O)O)C(C)C; Sar = CNCC(=O)O
Potency means the concentration at half of the fitted maximal effect.

The first assay is described as follows: Quantitative High-Throughput drug screen in 47 multiple myeloma cell lines against the NCATS MIPE library collection: AMO1_DSMZ cell viability assay (AID 1918927; further: nearly all actives have a fitted effect of over 30% in size). Conditions: AMO1 myeloma cells viability, CellTiter-Glo ATP luminescence, 48 h; series mostly up to 45.8 µM; viability, % of DMSO: at the top concentration. Summed up:
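Steps: seed 500 cells per well; pin-transfer MIPE 4.0 library; incubate 48 h at 37C, 5% CO2, humidified; add CellTiter-Glo, 5 min room temperature; read luminescence.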
(In general: ATP-based viability assays read luminescence as a measure of living cells.)
Take `CCc1c(O)cc(O)c(C(=O)c2ccc(OCCN3CCOCC3)c(OC)c2)c1CC(=O)N(CCOC)CCOC`: the “viability, % of DMSO” value was 109%.
Turning to `O=C1NC(=O)[C@@H](c2cn3c4c(cccc24)CCC3)[C@H]1c1c[nH]c2ccccc12`, the Potency is 46.9 nM (active).
For the molecule `Nc1ccn(C[C@@H](CO)OCP(=O)(O)O)c(=O)n1`, the “viability, % of DMSO” value is 138% [at 23.2 µM].
Consider `CCNC(=O)Nc1ccc(-c2nc3c(c(N4CCOC[C@H]4C)n2)CCN(C2COC2)C3)cc1`, for which the Potency was 1320 nM (active).
For the molecule `CN(C)c1ccc2cc(C(=O)N[C@@H](CCCN=C(N)CCl)C(=O)NCc3ccccc3)ccc2c1`, the Potency is 1660 nM (active).
With `Cn1cc(C[C@@H](N)C(=O)O)c2ccccc21`, the “viability, % of DMSO” value is 112% [at 23.2 µM].
For `CCCNC(=O)[C@H]1O[C@H]1C(=O)N[C@H](C(=O)N1CCC[C@@H]1C(=O)OC)C(C)CC` (stereo partly specified), the Potency was 4690 nM (active).
Same read-out and setting: the result for `NS(=O)(=O)OC[C@@H]1C[C@@H](n2ccc3c(N[C@H]4CCc5ccccc54)ncnc32)C[C@H]1O` reads 296 nM (active); that for `CO[C@@H]1[C@@H](O)[C@H](O)[C@@H](n2c3c(Cl)cccc3c3c4c(c5c6cccc(Cl)c6[nH]c5c32)C(=O)NC4=O)O[C@@H]1CO`, 166 nM (active).
On the same count and under the same terms, the result for `COc1cc(OC)c(C=CS(=O)(=O)Cc2ccc(OC)c(NCC(=O)O)c2)c(OC)c1` reads 33.2 nM (active).
In the case of `COc1cc(OC)c(NC(=O)Nc2cc(C)on2)cc1Cl`, the “viability, % of DMSO” value was 112%.

The nature of the next assay: Quantitative High-Throughput drug screen in 47 multiple myeloma cell lines against the NCATS MIPE library collection: ARP1_JJKsccF8 cell viability assay (AID 1918928; further: nearly all actives have a fitted effect of over 40% in size). Conditions: ARP1 myeloma cells viability, CellTiter-Glo ATP, 48 h; series mostly up to 45.8 µM; viability: at the top concentration. Summed up:
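ATP readout (CellTiter-Glo), 48 h drug incubation, 37 °C/5% CO2, 500 cells per well; normalisation to DMSO (100%) and media-only (0%) controls.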
Regarding `Cc1cnc(NC(=O)Nc2cc(Br)c(C)cc2OC[C@@H]2CNCCO2)cn1`, the Potency was 13200 nM (active).
For the molecule `CC(=O)O[C@H]1C[C@@H]2CC[C@H]3[C@H]4C[C@H]([N+]5(C)CCCCC5)[C@@H](OC(C)=O)[C@@]4(C)CC[C@@H]3[C@@]2(C)C[C@H]1[N+]1(C)CCCCC1`, the “viability” value was 106%.
The same measure, in the same setting: the result for `CC(C)(C)[C@H](NC(=O)c1ccc(N)c(Cl)c1)C(=O)N1CCC[C@@H]1C(=O)N[C@H](C#N)CC(=O)O` reads 111% [at 3.51 µM].
In the case of `CCc1c(O)cc(O)c(C(=O)c2ccc(OCCN3CCOCC3)c(OC)c2)c1CC(=O)N(CCOC)CCOC`, the Potency was 1480 nM (active).
On to `O=C(O)CCCCC(CCSCc1ccccc1)SCc1ccccc1` (stereo unspecified), for which the “viability” value was 123%.
Same read-out and setting: for `Nc1ccn(C[C@@H](CO)OCP(=O)(O)O)c(=O)n1` the value was 116% [at 23.2 µM]; for `O=C(O)[C@H](CC(=O)N1C[C@@H]2CCCC[C@H]2C1)Cc1ccccc1`, 119%; for `Cc1c2oc3c(C)ccc(C(=O)NC4C(=O)NC(C(C)C)C(=O)N5CCCC5C(=O)N(C)CC(=O)N(C)C(C(C)C)C(=O)OC4C)c3nc-2c(C(=O)NC2C(=O)NC(C(C)C)C(=O)N3CCCC3C(=O)N(C)CC(=O)N(C)C(C(C)C)C(=O)OC2C)c(N)c1=O` (stereo unspecified) (I: TVP[Sar][NMeV] / II: TVP[Sar][NMeV]; ester I:1-I:C, II:1-II:C; linker I:N-II:N via Actinocin(9to1); configuration not given here), 0.861%.
For the molecule `COC1=C2C[C@@H](C)C[C@H](OC)[C@@H](O)[C@@H](C)C=C(C)[C@H](OC(N)=O)[C@@H](OC)C=CC=C(C)C(=O)NC(=CC1=O)C2=O`, the Potency was 118 nM (active).
Regarding `CC(=O)N1CCN(c2ccc(OCc3nn(C)c(C)c3-c3cccc4c(CCCOc5cccc6ccccc56)c(C(=O)O)n(Cc5cccnc5)c34)cc2)CC1`, the Potency is 10500 nM (active).
The same measure, in the same setting: for `CCNC(=O)Nc1ccc(-c2nc3c(c(N4CCOC[C@H]4C)n2)CCN(C2COC2)C3)cc1` the value was 743 nM (active); for `O=C1NC(=O)C(=Cc2ccc3nccc(-c4ccncc4)c3c2)S1`, 83.3 nM (active).
Consider `CN(C)c1ccc2cc(C(=O)N[C@@H](CCCN=C(N)CCl)C(=O)NCc3ccccc3)ccc2c1`, for which the Potency was 18700 nM (active).
As to `Cn1cc(C2=C(c3c4n(c5ccccc35)CCC(CN)C4)C(=O)NC2=O)c2ccccc21` (stereo unspecified), the Potency was 18700 nM (active).
`Cn1cc(C[C@@H](N)C(=O)O)c2ccccc21`: the “viability” value was 103% [at 23.2 µM].
With `N#CC(=C(N)Sc1ccc(N)cc1)c1ccccc1C(F)(F)F`, the Potency is 14800 nM (active).
On the same count and under the same terms, for `CS[C@H]1SC[C@@H]2C(=O)N(C)[C@H](C(C)C)C(=O)OC[C@H](NC(=O)c3cnc4ccccc4n3)C(=O)N[C@H](C)C(=O)N(C)[C@@H]1C(=O)N(C)[C@H](C(C)C)C(=O)OC[C@H](NC(=O)c1cnc3ccccc3n1)C(=O)N[C@H](C)C(=O)N2C` the value was 3.3 nM (active).
With `CCN(C(=O)c1c(O)c2c(Cl)cccc2n(C)c1=O)c1ccccc1`, the “viability” value is 117%.
On to `CCCNC(=O)[C@H]1O[C@H]1C(=O)N[C@H](C(=O)N1CCC[C@@H]1C(=O)OC)C(C)CC` (stereo partly specified), for which the Potency is 8330 nM (active).
In the case of `O=[N+]([O-])c1cn2c(n1)OC[C@@H](OCc1ccc(OC(F)(F)F)cc1)C2`, the “viability” value was 93%.
Turning to `O=C(C=CC#Cc1cccc(NS(=O)(=O)c2ccccc2)c1)NO`, the Potency is 372 nM (active).
On to `CCOC(=O)C=C[C@H](C[C@@H]1CCNC1=O)NC(=O)[C@@H](CC(=O)[C@@H](NC(=O)c1cc(C)on1)C(C)C)Cc1ccc(F)cc1`, for which the “viability” value is 104%.
Same read-out and setting: for `CC(=O)OCC(=O)[C@@]12N=C(C)O[C@H]1C[C@H]1[C@@H]3CCC4=CC(=O)C=C[C@]4(C)[C@@H]3[C@@H](O)C[C@@]12C` the value was 87%; for `O=S(=O)(O)CCSSCCS(=O)(=O)O`, 123%.
Take `COc1cc(OC)c(C=CS(=O)(=O)Cc2ccc(OC)c(NCC(=O)O)c2)c(OC)c1`: the Potency is 372 nM (active).
The same measure, in the same setting: for `O=C(C=Cc1ccc(CN(CCO)CCc2c[nH]c3ccccc23)cc1)NO` the value was 83.3 nM (active); for `O=C1CSC(=O)N1C(CCc1ccncc1)COc1ccc(-c2cccc([N+](=O)[O-])c2)cc1` (stereo unspecified), 3320 nM (active).
As to `COc1cc(OC)c(NC(=O)Nc2cc(C)on2)cc1Cl`, the “viability” value was 102%.
As to `CC[C@]12C=CCN3CC[C@@]4(c5cc([C@@]6(C(=O)OC)C[C@H]7C[C@@H](C(C)(F)F)CN(Cc8c6[nH]c6ccccc86)C7)c(OC)cc5N(C)[C@H]4[C@@](O)(C(=O)OC)[C@H]1OC(C)=O)[C@@H]32`, the Potency is 4.7 nM (active).
As to `C=C(C)[C@@H]1CC[C@]2(C(=O)O)CC[C@]3(C)[C@H](CC[C@@H]4[C@@]5(C)CC[C@H](O)C(C)(C)[C@@H]5CC[C@]43C)[C@@H]12`, the “viability” value is 92.4%.

Broadly, the viability is a read-out of living cells in per cent, often relative to untreated cells.
